A number with no mark means an inactive call. Results filed as inconclusive are left out. Activity calls are given as the source filed them. Unless noted, the call rests on the fitted dose curve; in most records, active means well fitted curve in the direction sought with a large enough effect in the repeat runs; inconclusive means weak or mixed curves; inactive means no such curve, though single readings can be large; an effect the other way counts as inactive or inconclusive.

The results in this text go back to PubChem BioAssay (Tox21).

The target of one assay is Aromatase (Homo sapiens) (UniProt P11511). The assay can be described thus: qHTS assay to identify aromatase inhibitors (AID 743083; further: nearly all actives have a fitted effect of over 55% in size; further: potency means the concentration at half of the fitted maximal effect). (In general: qHTS replaces the single test concentration by a dilution series.)
For assay [1], the target named is Aryl hydrocarbon receptor (Homo sapiens) (UniProt P35869). Description: qHTS assay to identify small molecule that activate the aryl hydrocarbon receptor (AhR) signaling pathway (AID 743085).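 Further: HG2L7.5c1 human HepG2 liver cells with stably integrated DRE-driven firefly reporter; series mostly up to about 70 µM; nearly all actives have a fitted effect of over 15% in size.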 The method in brief: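 Cell line HG2L7.5c1 (human hepatoma, 20× DRE-luc). Plated, 5 h 37C, compound/DMSO added, 24 h 37C. CellTiter-Fluor 30 min 37C → fluorescence; then ONE-Glo 30 min RT → luminescence.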

A short description of assay [2]: qHTS assay to identify small molecule agonists of H2AX (AID 1224845; active means well fitted activation curve with a large enough effect in the signal ratio in the repeat runs, not every such curve was filed as active; the % refers to the signal ratio). The method in brief: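 Wild-type CHO-K1 cells, plated overnight, exposed 3hr at 37C to 15 concentrations (0.76% DMSO final). Lysed, then HTRF anti-pH2AX (S139) cryptate and anti-H2AX-d2 antibodies, 24 hr room temperature; 665/620 nm emission read.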
Assay [3] addresses Acetylcholinesterase (Homo sapiens) (UniProt P22303). The assay can be described thus: Acetylcholinesterase (AChE) small molecule antagonists: colormetric cell-based qHTS assay (AID 1347395; calls by dose curve; further: nearly all actives have a fitted effect of over 30% in size). The method in brief: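 Colorimetric read-out: DTNB detects thiocholine released when cellular AChE in SH-SY5Y cells hydrolyses acetylthiocholine. Cells attached overnight, received compound for 30 min at 37 C, then substrate mix for 90 min at 37 C.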

The target is the same in assay [4]. The assay can be described thus: Acetylcholinesterase (AChE) small molecule antagonists: enzyme-based qHTS assay (AID 1347397; calls by dose curve; further: nearly all actives have a fitted effect of over 55% in size). The note with it: Potency: AChE enzyme activity inhibition; outcome: AChE enzyme activity inhibition. The method in brief: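 In this quantitative HTS, compounds from the Tox21 10K collection were preincubated 30 min at ambient temperature with recombinant human AChE dispensed at 50 mU/mL. Hydrolysis of acetylthiocholine was then followed for 10 min by DTNB colour development.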

The target is the same in assay [5]. Description: Acetylcholinesterase (AChE) small molecule antagonists: fluorescence cell-based qHTS assay (AID 1347398; calls by dose curve; further: nearly all actives have a fitted effect of over 50% in size). The note with it: Potency: AChE activity; outcome: AChE activity. Put shortly:
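Cells (SH-SY5Y) attached overnight, were dosed with compound or DMSO vehicle for 30 min at 37 C, and then incubated 40 min at room temperature with acetylthiocholine and Thiolite Green; green fluorescence indexed AChE activity.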

Assay [6] has the same target. The assay can be described thus: Acetylcholinesterase (AChE) small molecule antagonists: enzyme-based qHTS assay with human liver microsomes (AID 1347399; calls by dose curve; further: nearly all actives have a fitted effect of over 60% in size). Particulars: Potency: qHTS inhibition; outcome: qHTS inhibition. Put shortly:
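Recombinant human AChE (50 mU/mL in the enzyme mix) and human liver microsomes (0.25 mg/mL final) were preincubated with compound and NADPH (0.25 mg/mL final) for 30 min at 37 C. Acetylthiocholine/DTNB was then added; thiocholine was read colorimetrically after 10 min at room temperature.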

A short description of assay [7]: A CellTox Green Cytotoxicity Assay to monitor cytotoxicity in HEK293 cells - 0 hour (AID 1224869). Further: nearly all actives have a fitted effect of over 50% in size. The method in brief:
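Fluorescence from a DNA-binding dye excluded by viable cells was measured repeatedly in the same HEK293 wells (600 cells/well) during continuous compound exposure at 37 C. Each assay gives one read point: 0, 8, 16, 24, 32 or 40 h.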

Assay [8] can be described thus: A CellTox Green Cytotoxicity Assay to monitor cytotoxicity in HepG2 cells - 0 hour (AID 1224882). Further: nearly all actives have a fitted effect of over 35% in size. Put shortly: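 Real-time cytotoxicity: fluorescence of a cell-impermeant cyanine dye binding DNA of dead HepG2 cells, measured repeatedly (0–40 h) during compound exposure at 37 C. Cells seeded 600/well with reagent, dosed after 5 h.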
A short description of assay [9]: qHTS assay to identify small molecule antagonists of the estrogen receptor alpha (ER-alpha) signaling pathway using the BG1 cell line in the presence of 0.1 nM 17-beta-estradiol - cell viability counter screen (AID 1259241). Further: nearly all actives have a fitted effect of over 40% in size. The method in brief:
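VM7Luc4E2, 4,000 cells/well, phenol red-free medium + 10% charcoal-stripped FBS; 24 hr plating; cpd + 0.1 nM E2 final, 22 hr 37C/5% CO2; CellTiter-Fluor 30 min, fluorescence.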

Assay [10] in a line: qHTS assay to identify small molecule HDAC inhibitors (AID 1259364). Further: top concentration of the series differs between compounds; nearly all actives have a fitted effect of over 45% in size. Put shortly:
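Luminescence read after 30 min room-temperature HDAC-Glo incubation measures cellular class I/II HDAC activity. Compounds were applied for 2 hr at 37 C to HCT-116 wild-type cells seeded the day before.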

Assay [11] can be described thus: Caspase-3/7 induction in HepG2 cells by small molecules, qHTS assay (AID 1346978). Further: nearly all actives have a fitted effect of over 15% in size. The method in brief:
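Wild-type HepG2 cells, 2,000/well, settled 5 hr at 37 C and 5% CO2, then compound-treated for 17 hr; caspase-3/7 activity read by luminescent Caspase-Glo 3/7 after 30 min at room temperature.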

The nature of assay [12]: Caspase-3/7 induction in CHO-K1 cells by small molecules, qHTS assay (AID 1346980). Further: nearly all actives have a fitted effect of over 15% in size. The method in brief: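 Wild-type CHO-K1 cells exposed to compounds for 17hr at 37 C, 5% CO2. Caspase-3/7 activity then measured by Caspase-Glo 3/7 luminescence after 30min at room temperature.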
Assay [13] addresses Cytochrome P450 1A2 (Homo sapiens) (UniProt P05177). Description: Cytochrome P450 Family 1 Subfamily A Member 2 (CYP1A2) small molecule antagonists: luciferase reporter qHTS assay (AID 1671199). Further: nearly all actives have a fitted effect of over 50% in size. Further: potency means the concentration at half of the fitted maximal effect. Put shortly: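 Luminescence from luciferin formed by CYP1A2 from a proluciferin substrate, read 20 min after detection reagent. Compound was pre-incubated 10 min with enzyme-substrate, and reaction started with NADPH regeneration solution for 1 h at room temperature; furafylline control.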
A general note: A reporter such as luciferase makes a cellular process visible.

A short description of assay [14]: qHTS assay to identify small molecule agonists of the estrogen related receptor (ERR) signaling pathway (AID 1224820). Put shortly: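 After 6 h plating (2,000 cells/well) and 18 h compound treatment at 37 C, ERR cells were lysed with One-Glo and luminescence read after 30 min at room temperature.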
The subject of assay [15] is estrogen-related receptor alpha (ERRalpha) with PGC-1alpha coactivator, human. Description: qHTS assay to identify small molecule antagonists of the estrogen related receptor signaling pathway with the pleiotropic PPARgamma coactivator (PGC) (AID 1224821; calls by dose curve;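 further: series mostly up to about 46 µM; lower luminescence signal means antagonism of PGC/ERR signalling; nearly all actives have a fitted effect of over 50% in size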). Put shortly:
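Luminescence from One-Glo luciferase reagent (30 min, room temperature) measured after 18 h compound treatment at 37 °C. Cells carry the PGC/ERR reporter and were seeded 6 h prior to dosing.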

Assay [16] in a line: qHTS assay to identify small molecule antagonists of the estrogen related receptor signaling pathway with the pleiotropic PPARgamma coactivator (PGC) cell viability counter screen (AID 1224822; further: series mostly up to about 46 µM). The method in brief:
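Viability counter-screen read by fluorescence intensity after 30 min with CellTiter-Fluor at 37 C; PGC/ERR reporter cells were exposed to compounds for 17.5 h at 37 C following a 6 h preincubation.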

Assay [17] in a line: qHTS assay to identify small molecule agonists of the estrogen related receptor signaling pathway with the pleiotropic PPARgamma coactivator (PGC) (AID 1224823). The method in brief: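 Luminescence from One-Glo reagent (30 min, room temperature) was read after 18 h compound treatment at 37 C of PGC/ERR cells plated 6 h beforehand; compounds delivered in DMSO by pin tool.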

Assay [18] is described as follows: qHTS assay to identify small molecule antagonists of the estrogen related receptor (ERR) signaling pathway - cell viability counter screen (AID 1224818).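 Further: series mostly up to about 46 µM; viability measured after 17.5 h of compound exposure.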 The method in brief:
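Cytotoxicity counter screen: fluorescence from CellTiter-Fluor, added after 17.5 h compound exposure at 37 C and read 30 min later. ERR cell line seeded at 2,000 cells/well, preincubated 6 h before dosing.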

Assay [19] in a line: qHTS assay to identify small molecule antagonists of the estrogen related receptor (ERR) signaling pathway (AID 1224819). Put shortly: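 LOPAC library screened for antagonism as reduced One-Glo luminescence in ERR reporter cells (2,000/well). Compounds were added after 6 h pre-incubation and left 18 h at 37C; reading followed a 30 min room-temperature reagent step.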

Sequence of Aryl hydrocarbon receptor (Homo sapiens) (P35869 whole entry, looked up): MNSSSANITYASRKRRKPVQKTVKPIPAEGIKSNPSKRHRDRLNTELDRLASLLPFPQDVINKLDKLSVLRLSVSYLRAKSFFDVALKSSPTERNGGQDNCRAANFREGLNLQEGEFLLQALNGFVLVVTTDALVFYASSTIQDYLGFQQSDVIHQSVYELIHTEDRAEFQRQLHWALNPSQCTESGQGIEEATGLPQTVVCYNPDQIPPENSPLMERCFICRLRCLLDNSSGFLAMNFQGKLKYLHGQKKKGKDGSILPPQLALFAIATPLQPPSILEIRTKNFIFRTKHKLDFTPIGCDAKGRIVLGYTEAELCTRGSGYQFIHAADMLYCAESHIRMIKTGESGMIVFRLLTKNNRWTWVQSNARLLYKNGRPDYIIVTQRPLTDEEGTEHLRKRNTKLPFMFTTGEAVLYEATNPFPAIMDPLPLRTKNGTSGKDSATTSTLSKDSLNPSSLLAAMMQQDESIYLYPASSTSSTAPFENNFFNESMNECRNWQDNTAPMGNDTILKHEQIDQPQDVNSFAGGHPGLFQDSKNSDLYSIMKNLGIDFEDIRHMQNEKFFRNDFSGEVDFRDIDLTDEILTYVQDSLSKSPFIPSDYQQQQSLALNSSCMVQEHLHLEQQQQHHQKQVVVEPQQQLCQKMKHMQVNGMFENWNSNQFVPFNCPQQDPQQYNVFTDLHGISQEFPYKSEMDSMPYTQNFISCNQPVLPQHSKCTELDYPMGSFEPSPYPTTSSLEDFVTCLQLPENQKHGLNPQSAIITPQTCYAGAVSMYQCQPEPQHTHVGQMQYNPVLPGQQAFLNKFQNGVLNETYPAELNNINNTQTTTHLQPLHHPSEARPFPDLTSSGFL
Sequence of Cytochrome P450 1A2 (Homo sapiens) (P05177 whole entry, looked up): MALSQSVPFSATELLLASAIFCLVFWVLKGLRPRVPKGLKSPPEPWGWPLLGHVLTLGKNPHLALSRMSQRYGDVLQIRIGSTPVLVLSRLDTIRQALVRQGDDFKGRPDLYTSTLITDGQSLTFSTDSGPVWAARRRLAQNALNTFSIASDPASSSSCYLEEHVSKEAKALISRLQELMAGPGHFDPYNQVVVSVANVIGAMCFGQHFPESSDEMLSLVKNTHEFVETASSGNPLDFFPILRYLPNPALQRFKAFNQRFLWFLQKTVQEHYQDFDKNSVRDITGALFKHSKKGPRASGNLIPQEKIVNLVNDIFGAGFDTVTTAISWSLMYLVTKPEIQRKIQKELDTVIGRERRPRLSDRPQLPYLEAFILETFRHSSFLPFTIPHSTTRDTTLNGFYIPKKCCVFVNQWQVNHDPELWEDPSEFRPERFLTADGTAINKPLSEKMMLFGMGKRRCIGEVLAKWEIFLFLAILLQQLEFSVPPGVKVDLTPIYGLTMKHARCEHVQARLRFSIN
Sequence of Acetylcholinesterase (Homo sapiens) (P22303 whole entry, looked up): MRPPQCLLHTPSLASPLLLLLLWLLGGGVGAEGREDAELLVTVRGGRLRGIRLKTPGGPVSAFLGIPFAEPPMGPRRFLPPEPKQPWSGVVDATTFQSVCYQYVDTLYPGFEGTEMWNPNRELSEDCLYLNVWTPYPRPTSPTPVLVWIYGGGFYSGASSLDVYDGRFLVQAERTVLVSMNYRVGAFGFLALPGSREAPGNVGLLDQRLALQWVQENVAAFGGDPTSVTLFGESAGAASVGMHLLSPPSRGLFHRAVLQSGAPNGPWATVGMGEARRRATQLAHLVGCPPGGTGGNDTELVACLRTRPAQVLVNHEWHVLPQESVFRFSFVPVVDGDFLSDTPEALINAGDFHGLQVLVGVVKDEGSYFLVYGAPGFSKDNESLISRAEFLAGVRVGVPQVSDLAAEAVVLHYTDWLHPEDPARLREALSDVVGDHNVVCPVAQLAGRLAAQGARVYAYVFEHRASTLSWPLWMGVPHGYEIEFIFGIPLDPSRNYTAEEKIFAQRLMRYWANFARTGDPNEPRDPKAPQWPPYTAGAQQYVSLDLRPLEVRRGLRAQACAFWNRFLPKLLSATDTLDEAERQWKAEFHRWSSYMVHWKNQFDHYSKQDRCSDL
Sequence of Aromatase (Homo sapiens) (P11511 whole entry, looked up): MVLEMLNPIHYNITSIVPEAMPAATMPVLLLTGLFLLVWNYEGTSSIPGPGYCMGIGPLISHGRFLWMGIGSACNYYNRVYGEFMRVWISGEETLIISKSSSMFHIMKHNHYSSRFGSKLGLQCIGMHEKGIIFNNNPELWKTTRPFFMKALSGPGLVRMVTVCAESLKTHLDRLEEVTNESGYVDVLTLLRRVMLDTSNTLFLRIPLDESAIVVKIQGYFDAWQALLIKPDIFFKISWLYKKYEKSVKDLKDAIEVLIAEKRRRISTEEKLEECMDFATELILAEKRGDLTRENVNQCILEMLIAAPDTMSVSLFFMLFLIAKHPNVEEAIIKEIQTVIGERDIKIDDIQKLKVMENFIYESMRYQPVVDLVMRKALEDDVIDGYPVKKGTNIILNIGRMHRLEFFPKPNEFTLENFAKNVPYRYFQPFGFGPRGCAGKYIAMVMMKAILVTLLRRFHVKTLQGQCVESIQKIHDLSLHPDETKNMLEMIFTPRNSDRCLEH

Take `CCCCC(CC)COC(=O)c1ccc(C(=O)OCC(CC)CCCC)cc1` (configuration not stated): the Potency result (in the assay with Aromatase (Homo sapiens); in [1]; in assay [2]; in assay [3]; in [4]; in [5]) was “inactive” in each case. Also, the Potency result in assay [6] was “inactive”.
In the case of `OC(Cc1ccccc1Cl)(Cn1[nH]cnc1=S)C1(Cl)CC1` (configuration not stated), the Potency entry in [2], in [7], in [8], in assay [9], in [11] and in [3] was “inactive” throughout. In addition, the Potency result in assay [4], in assay [5] and in [6] was “inactive” in each case. Moreover, the result in [10] and in assay [12] was inactive.
As to `Cc1nnc2n1-c1sc(CCc3ccc(CC(C)C)cc3)cc1C(c1ccccc1Cl)=NC2C` (configuration not stated), the Potency result in assay [1], in [7], in assay [8], in [9], in [3] and in [4] was “inactive” in each case. Further, the Potency entry in assay [5], in [6] and in assay [13] was “inactive” in each case. In addition, the compound was called inactive in [10] and in [12].
In the case of `C=CC(=O)OCCCC`, the Potency entry (with Aromatase (Homo sapiens); in assay [3]; in assay [4]; in [5]; in [6]) was “inactive” throughout.
For `CCN(CC)C(=O)Cl`, the Potency entry in assay [2], in assay [7], in [8], in [9], in assay [11] and in assay [3] was “inactive” each time. The Potency entry in assay [4], in assay [5], in assay [6] and in assay [13] was “inactive” in each case. The call in assay [10] and in [12] was inactive.
Consider `Nc1ccc([N+](=O)[O-])cc1`, for which the Potency result (with Aromatase (Homo sapiens); in [14]; in assay [15]; in assay [16]; in assay [17]; in [2]) was “inactive” each time. Besides, the Potency entry in [7], in [8], in assay [3], in assay [4], in [5] and in [6] was “inactive” in each case. In addition, the outcome in assay [10] and in [12] was inactive. The Potency in assay [13] was 39.9 µM (active).
As for `O=[N+]([O-])c1cc(C(F)(F)F)ccc1Cl`, the Potency result (in the assay with Aromatase (Homo sapiens); in [3]; in assay [4]; in assay [5]; in assay [6]) was “inactive” throughout.
With `O=[N+]([O-])c1c(Cl)c(Cl)cc(Cl)c1Cl`, the Potency result in [1], in assay [18], in assay [19], in assay [14], in assay [15] and in [16] was “inactive” each time. The Potency result in assay [17], in assay [8], in [9], in assay [11], in assay [3] and in assay [4] was “inactive” in each case. The Potency result in [5] and in assay [6] was “inactive” in each case. In addition, the compound was called inactive in assay [10] and in [12]. Besides, the Potency in [13] is 4.8 µM (active).
Regarding `ClC(Cl)=C(c1ccc(Cl)cc1)c1ccccc1Cl`, the Potency result in [7], in [8], in assay [9], in assay [11], in [3] and in [4] was “inactive” each time. Also, the Potency entry in assay [5], in [6] and in [13] was “inactive” throughout. In addition, the outcome in [10] and in assay [12] was inactive.
Turning to `Cc1cc(C(C)(C)c2ccc(O)c(C)c2)ccc1O`, the Potency was 65.3 µM (active) with Aromatase (Homo sapiens) and 33.9 µM (active) in assay [13]. The Potency entry in assay [1], in assay [2], in assay [7], in assay [8], in assay [9] and in [3] was “inactive” each time. Besides, the Potency result in assay [4], in [5] and in assay [6] was “inactive” throughout. In addition, the call in [10] and in [12] was inactive.
